Measurements published in PubChem BioAssay AID651657 (Broad Institute, 2012).
Entries with a potency or affinity are not part of this list. The source made the active and inactive calls.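 Rule for the calls: active = signal falls, with fitted half-maximal concentration at most twice the top valid dose tested; inconclusive = flat curve with partial signal loss, or poor curve fit; inactive = the rest, including signal rising instead.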

Molecular target: DNA repair and recombination protein RAD54-like (Homo sapiens) (UniProt Q92698)
Sequence (Q92698 whole entry, looked up): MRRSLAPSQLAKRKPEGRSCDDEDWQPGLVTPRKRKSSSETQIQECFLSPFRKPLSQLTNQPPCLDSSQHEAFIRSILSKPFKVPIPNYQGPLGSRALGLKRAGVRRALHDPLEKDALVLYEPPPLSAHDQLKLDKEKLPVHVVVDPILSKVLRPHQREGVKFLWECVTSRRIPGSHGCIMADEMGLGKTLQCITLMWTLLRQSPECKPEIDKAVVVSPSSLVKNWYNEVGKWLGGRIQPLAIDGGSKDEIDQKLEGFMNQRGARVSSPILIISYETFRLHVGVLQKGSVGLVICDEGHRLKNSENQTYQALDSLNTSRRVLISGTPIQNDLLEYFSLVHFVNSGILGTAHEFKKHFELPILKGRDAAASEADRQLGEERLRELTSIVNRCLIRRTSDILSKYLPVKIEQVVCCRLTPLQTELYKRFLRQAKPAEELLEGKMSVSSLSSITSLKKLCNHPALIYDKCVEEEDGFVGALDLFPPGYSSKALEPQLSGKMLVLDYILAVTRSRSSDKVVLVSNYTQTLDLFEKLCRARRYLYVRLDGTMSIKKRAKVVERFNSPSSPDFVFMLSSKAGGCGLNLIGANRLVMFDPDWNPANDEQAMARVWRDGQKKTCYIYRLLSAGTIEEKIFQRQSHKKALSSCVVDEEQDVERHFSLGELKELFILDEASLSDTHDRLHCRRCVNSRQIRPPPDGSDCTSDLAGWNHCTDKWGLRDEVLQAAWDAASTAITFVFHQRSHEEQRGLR
Assay: inhibitors of human RAD54 branch migration, confirmation, biochemical, fluorescence, cherry-picked samples, dose series (AID 651657)
Conditions: FAM/BHQ fluorescence, 60 min; series mostly up to 50 µM

outcome, inactive:
COc1ccc(N2C(=O)CSC23CCCCC3)cc1, CCN1CCN(c2cc(C)c3cc(NC(=S)N4CCC5(CC4)OCCO5)ccc3n2)CC1, Cc1c(Cl)ccc(S(=O)(=O)NCCCn2ccnc2)c1Cl, Cc1ccc(S(=O)(=O)NCCCNS(=O)(=O)c2ccccc2[N+](=O)[O-])cc1, COc1ccccc1C(=O)C(O)c1ccccc1OC (stereo not drawn), O=C(Nc1nnc(COc2ccc(F)cc2)s1)c1ccco1, CN(C)CCCN(C(=O)CCOc1ccccc1)c1nc2ccc(F)cc2s1, NCCN1CCN(CCN)CC1, Cc1ccc(S(=O)(=O)N2CCOCC2)c(C)c1NS(C)(=O)=O, CC(C)CSc1ncc(-c2cccc(C(F)(F)F)c2)cn1, NC(=O)C1CCN(c2nc(-c3cccnc3)cs2)CC1, CCC(=O)N(Cc1cc2cc(OC)ccc2[nH]c1=O)c1cc(C)ccc1C, CCN1CCN(c2cc(C)c3cc(NC(=S)N4CCCC(C)C4)ccc3n2)CC1 (stereo not drawn), C(=C/c1nccc2c1[nH]c1ccccc12)/c1ccc2c(c1)OCO2, C=CCN1C(=O)C(C)(C)Nc2ccccc21, CCOC(=O)C1C(=O)NC(N2CCN(c3ccccc3)CC2)=NC1c1ccco1 (stereo not drawn), c1ccc(-c2nnc(SCc3nc4ccccc4[nH]3)o2)cc1, Cc1ccnc(Nc2nc(-c3sc(C)nc3C)cs2)c1, CCOC(=O)c1[nH]c2cc3c(cc2c1CCCN1C(=O)c2ccccc2C1=O)OCCO3, COc1ccccc1NC(=O)CNC(=O)c1ccccc1, Cc1ccc(S(=O)(=O)CCSc2ccc(C(F)(F)F)cn2)cc1, Cc1cccc2cc3c(N)c(C#N)sc3nc12, CCCC(c1nnnn1Cc1ccc(OC)cc1)N1CCN(c2ccccc2)CC1 (stereo not drawn)
